Data from PubChem BioAssay (NCI).
About 79,000 compounds went through this panel and 15% of them were active in at least one assay; those are over-represented in the sample as a whole. Active and inactive are the calls of the source. No stated cut-off is given here; in the data, active means growth inhibition above about 70%; inactive means the rest.

Experiments:
[1] = NCI Yeast Anticancer Drug Screen. Data for the wt1 strain (AID 149);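 further: 0% = growth of vehicle-treated wt1 cultures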; settings: S. cerevisiae wt1 strain (SPY 50644) growth inhibition, stronger effect = higher value
Method in brief: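 The wt1 strain was treated with compounds, and growth was compared with vehicle-treated cultures to give inhibition.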

[2] = NCI Yeast Anticancer Drug Screen. Data for the rad50EPP+ strain (AID 151);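 further: 0% = growth of vehicle-treated control cultures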; settings: S. cerevisiae rad50 mutant strain, stronger effect = higher value
Method in brief: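 Growth inhibition read against vehicle controls in rad50EPP+ yeast, a strain altered in DNA damage repair, after compound exposure.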

[3] = NCI Yeast Anticancer Drug Screen. Data for the mgt1 strain (AID 153); settings: S. cerevisiae mgt1 mutant growth inhibition, stronger effect = higher value
Method in brief: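 mgt1 yeast grown with test compound; read-out is growth inhibition versus vehicle-treated cultures.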

[4] = NCI Yeast Anticancer Drug Screen. Data for the rad50 strain (AID 155);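 further: 0% = growth of vehicle-only cultures of the same strain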; settings: S. cerevisiae rad50 strain growth inhibition, stronger effect = higher value
Method in brief: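 Cells are treated with compound, grown, and their growth is then scored against vehicle-only cultures of the same repair-deficient yeast strain.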

[5] = NCI Yeast Anticancer Drug Screen. Data for the mec2-1 strain (AID 157); settings: S. cerevisiae mec2-1 strain, stronger effect = higher value
Method in brief: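 Yeast mec2-1 mutant treated with compound. Readout: growth inhibition vs vehicle controls.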

[6] = NCI Yeast Anticancer Drug Screen. Data for the sgs1 mgt1 strain (AID 161);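 further: 0% = growth of cultures given vehicle only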; settings: S. cerevisiae sgs1 mgt1 strain, stronger effect = higher value
Method in brief: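 Test agents were incubated with a DNA-repair-mutant yeast strain. Growth was then read and compared against vehicle-treated controls.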

[7] = NCI Yeast Anticancer Drug Screen. Data for the CLN2oe strain (AID 163);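 further: 0% = growth of vehicle-only control cultures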; settings: S. cerevisiae CLN2oe strain, stronger effect = higher value
Method in brief: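 Read-out: yeast growth inhibition, expressed relative to vehicle-only controls. The strain bears an engineered cell-cycle alteration.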

[8] = NCI Yeast Anticancer Drug Screen. Data for the cln2 rad14 strain (AID 165);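 further: 0% = growth equal to vehicle treated cultures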; settings: S. cerevisiae cln2 rad14 strain, stronger effect = higher value
Method in brief: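 cln2 rad14 yeast strain; compound exposure; growth inhibition read vs vehicle controls.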

[9] = NCI Yeast Anticancer Drug Screen. Data for the bub3 strain (AID 167); settings: S. cerevisiae bub3 mutant strain, stronger effect = higher value
Method in brief: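 Part of a panel of yeast mutants defective in DNA damage repair or cell cycle regulation. Each strain is grown with compound, and inhibition is calculated relative to solvent-treated cultures.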

[10] = NCI Yeast Anticancer Drug Screen. Data for the wt2 strain (AID 169);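 further: 0% = growth of vehicle-treated yeast cultures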; settings: S. cerevisiae wt2 strain growth inhibition, stronger effect = higher value
Method in brief: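 Read-out: growth inhibition versus vehicle-treated control cultures after compound exposure of the yeast strain.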

[11] = NCI Yeast Anticancer Drug Screen. Data for the mlh1 strain (AID 171);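 further: 0% = growth of vehicle-treated control cultures of the same strain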; settings: S. cerevisiae mlh1 strain growth inhibition, stronger effect = higher value
Method in brief: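 Read-out: growth inhibition versus vehicle controls. Strain: engineered yeast with a defined DNA repair or cell cycle defect, compound-treated.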

[12] = NCI Yeast Anticancer Drug Screen. Data for the sgs1 strain (AID 173);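 further: 0% = growth of vehicle-only control cultures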; settings: S. cerevisiae sgs1 mutant, stronger effect = higher value
Method in brief: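 Read-out: yeast growth inhibition relative to vehicle controls, following compound exposure of a strain with a defined DNA repair/cell cycle alteration.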

[13] = NCI Yeast Anticancer Drug Screen. Data for the mlh1 rad18 strain (AID 175); settings: S. cerevisiae mlh1 rad18 strain growth inhibition, stronger effect = higher value
Method in brief: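 Yeast w/ defined DNA-repair lesions; compound exposure; growth vs vehicle controls → % inhibition.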

[14] = NCI Yeast Anticancer Drug Screen. Data for the rad18 strain (AID 177); settings: S. cerevisiae rad18 mutant growth inhibition, stronger effect = higher value
Method in brief: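 Readout: growth inhibition vs vehicle controls. Cells: genetically altered yeast strain, DNA repair defect.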

[15] = NCI Yeast Anticancer Drug Screen. Data for the rad14 strain (AID 159);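 further: 0% = growth of vehicle-treated control cultures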; settings: S. cerevisiae rad14 strain growth inhibition, stronger effect = higher value
Method in brief: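 Readout: yeast growth inhibition, referenced to vehicle-only cultures. Strain bears a defined alteration in DNA damage repair.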

[16] = at 5.0 µM (retest, dose inferred, filed as 0.5)
[17] = at 50.0 µM (retest, dose inferred, filed as 5.0)

Measured: growth inhibition

CN(C)N=Nc1ccc(NC=O)cc1
inactive: [1]; at 1.2 µM -2% | [1]; at 3.7 µM 1% | [1]; at 11.0 µM 9% | [2]; at 1.2 µM 11% | [2]; at 3.7 µM 6% | [2]; at 11.0 µM 8% | [3]; at 1.2 µM 20% | [3]; at 3.7 µM 27% | [3]; at 11.0 µM 23% | [4]; at 1.2 µM 5% | [4]; at 3.7 µM 4% | [4]; [16] 23% | [4]; at 11.0 µM 17% | [4]; [17] 67% | [5]; at 1.2 µM 0% | [5]; at 3.7 µM 13% | [5]; [16] 23% | [5]; at 11.0 µM 20% | [5]; [17] 47% | [6]; [16] -7% | [6]; [17] -44% | [6]; at 50.0 µM 66.2% | [7]; at 1.2 µM 31% | [7]; at 3.7 µM 27% | [7]; at 11.0 µM 49% | [8]; [16] -7% | [8]; [17] -19% | [9]; at 1.2 µM 15% | [9]; at 3.7 µM 18% | [9]; [16] -3% | [9]; at 11.0 µM 27% | [9]; [17] -22% | [10]; at 1.2 µM 18% | [10]; at 3.7 µM 9% | [10]; at 11.0 µM 14% | [11]; at 1.2 µM 2% | [11]; at 3.7 µM -7% | [11]; at 11.0 µM 6% | [12]; at 1.2 µM 2% | [12]; at 3.7 µM -5% | [12]; at 11.0 µM 8% | [13]; [16] 32% | [13]; [17] 65% | [14]; at 1.2 µM 19% | [14]; at 3.7 µM 24% | [14]; at 11.0 µM 35%
active: [1]; at 33.0 µM 92% | [1]; at 100.0 µM 99% | [2]; at 33.0 µM 86% | [2]; at 100.0 µM 98% | [3]; at 33.0 µM 88% | [3]; at 100.0 µM 99% | [4]; at 33.0 µM 97% | [4]; at 50.0 µM 89.7% | [4]; at 100.0 µM 99% | [5]; at 33.0 µM 90% | [5]; at 50.0 µM 91.8% | [5]; at 100.0 µM 99% | [7]; at 33.0 µM 98% | [7]; at 100.0 µM 99% | [8]; at 50.0 µM 85.2% | [9]; at 33.0 µM 94% | [9]; at 50.0 µM 78.7% | [9]; at 100.0 µM 99% | [10]; at 33.0 µM 96% | [10]; at 100.0 µM 99% | [11]; at 33.0 µM 91% | [11]; at 100.0 µM 99% | [12]; at 33.0 µM 93% | [12]; at 100.0 µM 99% | [13]; at 50.0 µM 87.4% | [14]; at 33.0 µM 98% | [14]; at 100.0 µM 99%

CN(C)N1C(=O)SCC(c2ccccc2)(c2ccccc2)C1=O
active: [14]; at 100.0 µM 75%
inactive: [1]; at 1.2 µM -4% | [1]; at 3.7 µM -4% | [1]; at 11.0 µM -3% | [1]; at 33.0 µM 6% | [1]; at 100.0 µM 16% | [2]; at 1.2 µM -2% | [2]; at 3.7 µM 2% | [2]; at 11.0 µM -32% | [2]; at 33.0 µM 4% | [2]; at 100.0 µM 7% | [4]; at 1.2 µM 4% | [4]; at 3.7 µM 7% | [4]; [16] -10% | [4]; at 11.0 µM 8% | [4]; at 33.0 µM 30% | [4]; [17] 61% | [4]; at 50.0 µM 64.8% | [4]; at 100.0 µM 50% | [5]; at 1.2 µM 1% | [5]; at 3.7 µM 1% | [5]; [16] 9% | [5]; at 11.0 µM 2% | [5]; at 33.0 µM 9% | [5]; [17] 43% | [5]; at 50.0 µM 10.2% | [5]; at 100.0 µM 27% | [15]; at 1.2 µM 1% | [15]; at 3.7 µM -3% | [15]; at 11.0 µM -4% | [15]; at 33.0 µM -15% | [15]; at 100.0 µM -19% | [6]; [16] 11% | [6]; [17] 43% | [6]; at 50.0 µM 15.4% | [7]; at 1.2 µM -2% | [7]; at 3.7 µM 7% | [7]; at 11.0 µM 2% | [7]; at 33.0 µM 1% | [7]; at 100.0 µM 2% | [8]; [16] -26% | [8]; [17] 3% | [8]; at 50.0 µM 6.9% | [9]; at 1.2 µM -2% | [9]; at 3.7 µM -1% | [9]; [16] 12% | [9]; at 11.0 µM 12% | [9]; at 33.0 µM 17% | [9]; [17] 60% | [9]; at 50.0 µM 21.6% | [9]; at 100.0 µM 23% | [10]; at 1.2 µM -2% | [10]; at 3.7 µM -3% | [10]; at 11.0 µM -1% | [10]; at 33.0 µM 4% | [10]; at 100.0 µM 11% | [11]; at 1.2 µM -1% | [11]; at 3.7 µM 1% | [11]; at 11.0 µM 1% | [11]; at 33.0 µM 12% | [11]; at 100.0 µM -10% | [12]; at 1.2 µM -1% | [12]; at 3.7 µM 1% | [12]; at 11.0 µM 4% | [12]; at 33.0 µM 20% | [12]; at 100.0 µM 34% | [13]; [16] 12% | [13]; [17] 29% | [13]; at 50.0 µM 47% | [14]; at 1.2 µM 6% | [14]; at 3.7 µM 5% | [14]; at 11.0 µM 26% | [14]; at 33.0 µM 59%

CC1C=CN(N(C)C)C2=C1C(=O)c1cnccc1C2=O (stereo unspecified)
inactive: [1]; at 1.2 µM -1% | [1]; at 3.7 µM 7% | [1]; at 11.0 µM 47% | [2]; at 1.2 µM -4% | [2]; at 3.7 µM 53% | [3]; at 1.2 µM -31% | [3]; at 3.7 µM 9% | [3]; at 11.0 µM 51% | [4]; at 1.2 µM 31% | [4]; at 3.7 µM 68% | [15]; at 1.2 µM -70% | [15]; at 3.7 µM -31% | [15]; at 11.0 µM 46% | [6]; [16] 48% | [7]; at 1.2 µM -11% | [7]; at 3.7 µM 10% | [7]; at 11.0 µM 49% | [8]; [16] 25% | [8]; [17] -18% | [9]; at 1.2 µM -38% | [9]; at 3.7 µM -8% | [9]; [16] 12% | [9]; at 11.0 µM 46% | [9]; [17] 6% | [10]; at 1.2 µM 5% | [10]; at 3.7 µM 6% | [10]; at 11.0 µM 43% | [11]; at 1.2 µM -48% | [11]; at 3.7 µM -23% | [11]; at 11.0 µM 40% | [12]; at 1.2 µM 41% | [12]; at 3.7 µM 46% | [12]; at 11.0 µM 65%
active: [1]; at 33.0 µM 83% | [1]; at 100.0 µM 96% | [2]; at 11.0 µM 82% | [2]; at 33.0 µM 91% | [2]; at 100.0 µM 93% | [3]; at 33.0 µM 87% | [3]; at 100.0 µM 96% | [4]; [16] 81% | [4]; at 11.0 µM 86% | [4]; at 33.0 µM 93% | [4]; [17] 93% | [4]; at 50.0 µM 85% | [4]; at 100.0 µM 96% | [15]; at 33.0 µM 89% | [15]; at 100.0 µM 95% | [6]; [17] 86% | [6]; at 50.0 µM 89.7% | [7]; at 33.0 µM 90% | [7]; at 100.0 µM 93% | [8]; at 50.0 µM 87.8% | [9]; at 33.0 µM 89% | [9]; at 50.0 µM 85.2% | [9]; at 100.0 µM 97% | [10]; at 33.0 µM 90% | [10]; at 100.0 µM 96% | [11]; at 33.0 µM 89% | [11]; at 100.0 µM 97%
